# Source: the supplement of paper PMC3545927
# This is one part of the list. The hit rate among all sequences tested is not known here.
# B1: HC1787 (peptide)
# chain: CAFEMEECSQAGNASASA
# B2: HC2397 (peptide)
# chain: CAEVPCHRSSAGNASASA
# B3: HC2360 (peptide)
# chain: CAEVCCHRPSAGNASASA
# B4: FS-766 (peptide)
# chain: CAEVRRVGRSAGNASASA
# B5: FS-1281 (peptide)
# chain: CASHSREGRSAGNASASA
# B6: FS-1616 (peptide)
# chain: CASTGYPKRSAGNASASA
# B7: FS-1168 (peptide)
# chain: CASTGRVGRSAGNASASA
# B8: FS-617 (peptide)
# chain: CALYSRVGRSAGNASASA
# B9: HC2353 (peptide)
# chain: CAEVRCHRPSAGNASASA
# B10: NG8 (peptide)
# chain: CAAIFQGPIDAGNASASA
# B11: HC1761 (peptide)
# chain: CAMEECSQNLAGNASASA
# B12: HC2460 (peptide)
# chain: CAECEVPCHRAGNASASA
# B13: FS-1471 (peptide)
# chain: CAPAQRLARSAGNASASA
# B14: FS-70 (peptide)
# chain: CAPPQKAKRSAGNASASA
# B15: FS-597 (peptide)
# chain: CAHPSPLKRSAGNASASA
# B16: FS-546 (peptide)
# chain: CAKPSKLKRSAGNASASA
# B17: FS-612 (peptide)
# chain: CALPCRPQRSAGNASASA
# B18: FS-1049 (peptide)
# chain: CAPPQRTQRSAGNASASA
# B19: HC2164 (peptide)
# chain: CAEIVTSTWVAGNASASA
# B20: HC2099 (peptide)
# chain: CAVVCCSMSPAGNASASA
# B21: FS-2907 (peptide)
# chain: CAREARGSSRAGNASASA
# B22: HC1974 (peptide)
# chain: CAEKTTPCSGAGNASASA
# B23: HC1027 (peptide)
# chain: CALGLLQTASAGNASASA
# B24: HC327 (peptide)
# chain: CAVMAQLLRIAGNASASA
# B25: HC2240 (peptide)
# chain: CAEVVTSTCVAGNASASA
# B26: HC788 (peptide)
# chain: CANPSVAATLAGNASASA
# B27: FS-1153 (peptide)
# chain: CAQPHRAQRSAGNASASA
# B28: FS-1123 (peptide)
# chain: CAEYRRRGRSAGNASASA
# B29: FS-342 (peptide)
# chain: CAKNIRRGRSAGNASASA
# Target: furin, P09958
# Experiment: furin cleavage Z-score vs untreated control; higher = more cleavage, active = 3.5 or more, inactive = 1 or less, 8 variable residues between constant flanks
# Procedure: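 Multiplexed peptide-cDNA fusion cleavage assay. 8-mer variable peptides flanked by constant Cys-Ala (N-term) and Ala-Gly-Asn-Ala-Ser-Ala-Ser-Ala (C-term) and conjugated to a cDNA oligonucleotide were bead-immobilised via the N-terminus. They were treated with purified furin at a 1:10 enzyme:substrate ratio in 50 mM HEPES pH 7.5, 1 mM CaCl2, 100 mM NaCl for 7.5, 15 or 30 min. Released cDNA was counted by next-generation sequencing, and log counts versus no-furin controls were lowess-adjusted and converted to robust Z-scores.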
# furin, P09958, sequence (P09958 whole entry): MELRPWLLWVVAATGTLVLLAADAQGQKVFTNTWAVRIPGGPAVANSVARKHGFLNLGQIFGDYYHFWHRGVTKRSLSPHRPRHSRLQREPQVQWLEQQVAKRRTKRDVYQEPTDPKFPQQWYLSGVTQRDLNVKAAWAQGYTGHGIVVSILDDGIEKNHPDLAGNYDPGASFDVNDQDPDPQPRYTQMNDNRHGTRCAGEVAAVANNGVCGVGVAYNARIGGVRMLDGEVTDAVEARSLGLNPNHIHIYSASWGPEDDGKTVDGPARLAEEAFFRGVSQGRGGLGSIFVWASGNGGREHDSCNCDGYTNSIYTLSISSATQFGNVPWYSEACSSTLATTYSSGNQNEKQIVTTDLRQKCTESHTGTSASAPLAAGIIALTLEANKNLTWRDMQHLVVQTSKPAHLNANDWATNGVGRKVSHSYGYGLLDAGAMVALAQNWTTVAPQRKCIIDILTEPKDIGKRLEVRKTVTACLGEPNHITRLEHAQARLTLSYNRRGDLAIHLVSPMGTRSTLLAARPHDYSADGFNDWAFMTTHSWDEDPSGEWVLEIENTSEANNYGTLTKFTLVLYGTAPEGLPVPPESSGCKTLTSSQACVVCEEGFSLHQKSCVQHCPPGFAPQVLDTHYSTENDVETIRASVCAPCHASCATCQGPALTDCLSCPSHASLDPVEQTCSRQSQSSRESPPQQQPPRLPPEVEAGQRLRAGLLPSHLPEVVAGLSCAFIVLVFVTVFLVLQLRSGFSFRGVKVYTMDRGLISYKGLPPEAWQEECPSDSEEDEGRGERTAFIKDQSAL
Sequence,furin cleavage Z-score (7.5 min),furin cleavage Z-score (15 min),furin cleavage Z-score (30 min)
B1,-0.0244 (inactive),-1.03 (inactive),0.747 (inactive)
B2,0.159 (inactive),1.25,1.43
B3,0.494 (inactive),0.659 (inactive),-0.0079 (inactive)
B4,5.5 (active),6.28 (active),4.53 (active)
B5,2.57,1.17,3.76 (active)
B6,0.639 (inactive),-0.301 (inactive),-0.705 (inactive)
B7,4.32 (active),6.64 (active),7 (active)
B8,8 (active),8.87 (active),7.73 (active)
B9,1.89,0.104 (inactive),-0.327 (inactive)
B10,-1.22 (inactive),0.323 (inactive),-1.13 (inactive)
B11,-0.233 (inactive),0.845 (inactive),0.876 (inactive)
B12,1.55,-0.187 (inactive),2.66
B13,10.2 (active),11.3 (active),9.54 (active)
B14,10.3 (active),12.4 (active),10.2 (active)
B15,-0.0472 (inactive),2.27,1.02
B16,7.13 (active),8.9 (active),7.35 (active)
B17,0.0451 (inactive),0.649 (inactive),1.4
B18,4.31 (active),5.78 (active),6.79 (active)
B19,-0.266 (inactive),-1.49 (inactive),1.35
B20,-0.463 (inactive),-1.06 (inactive),-1.28 (inactive)
B21,-0.25 (inactive),-0.261 (inactive),-1.18 (inactive)
B22,-1.24 (inactive),-0.951 (inactive),-0.151 (inactive)
B23,-0.682 (inactive),-0.203 (inactive),0.0385 (inactive)
B24,-0.76 (inactive),-0.535 (inactive),-1.17 (inactive)
B25,-0.298 (inactive),-0.394 (inactive),-0.1 (inactive)
B26,-2.1 (inactive),0.787 (inactive),0.461 (inactive)
B27,6.97 (active),6.29 (active),6.74 (active)
B28,4.99 (active),5.3 (active),5.5 (active)
B29,8.62 (active),9.43 (active),6.74 (active)
